From PubChem BioAssay AID1259420 (Broad Institute, 2018)
Where “and” joins values, the source holds several entries; their conditions need not be identical. Identical values can stand only once. In all, about 1,000 compounds went through this assay and about 250 (25%) were called active. Another 31% or so got no clear call; they are omitted. These entries were drawn from the full list. Potency and affinity values are given separately. Values without a mark were called inactive. The rule behind the calls is not given here. Bridge positions count the residues as written; N and C are the ends. Square brackets hold non-standard residues; d marks the D form. Peptide text beside a SMILES is read from it. * marks the point of attachment. ξ: configuration not given here. Heptanoyl(6-Me) = CC(C)CCCCC(=O)*; ξDab = NCCC(N)C(=O)O; ξT = CC(O)C(N)C(=O)O

Assay: compound activity on host-cell Toxoplasma growth – dose response (AID 1259420);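 note: host cells were HeLa; final incubation lasted 72 hours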
Details: Toxoplasma gondii growth in host cells, no IFN-gamma

COCC12CCCOC1CCN(S(=O)(=O)c1cn(C)cn1)C2 (stereo unspecified)
max activity (at 19.5 µM unless noted): -11.3% [at 2.6 µM]

CC(C)C#Cc1ccc([C@@H]2[C@@H](CO)N3C(=O)CN(S(=O)(=O)c4ccccc4)C[C@H]23)cc1
max activity (at 19.5 µM unless noted): 8.39%

Cc1ccc(S(=O)(=O)N2CC[C@@H]3[C@H](CO)Nc4ccc(-c5cccc(C(=O)N(C)C)c5)cc4[C@@H]32)cc1
max activity (at 19.5 µM unless noted): 15.5%

O=C(C[C@H]1CC[C@@H]2[C@H](COC[C@H](O)CN2C(=O)c2cc(Cl)cc(Cl)c2)O1)N1CCc2ccccc2C1
max activity (at 19.5 µM unless noted): 6.12% [at 2.6 µM]

c1ccc(-c2ccc([C@H]3[C@H]4CNC[C@@H]3N4Cc3cc(-c4ccccc4)on3)cc2)cc1
max activity (at 19.5 µM unless noted): 21.8% [at 21 µM]

Cc1ccc(S(=O)(=O)Nc2ccc3c(c2)C(=O)N([C@@H](C)CO)C[C@H](C)[C@H](CN(C)Cc2ccc(C(F)(F)F)cc2)O3)cc1
max activity (at 19.5 µM unless noted): 18.3%

COc1ccc(S(=O)(=O)N(C)C[C@H]2Oc3c(NC(=O)c4nc5ccccc5s4)cccc3C(=O)N([C@@H](C)CO)C[C@H]2C)cc1
max activity (at 19.5 µM unless noted): 5.87% [at 5 µM]

OC[C@@H]1[C@@H](c2ccc(-c3cccc(F)c3)cc2)[C@@H]2CN(Cc3cncnc3)CCCCN12
max activity (at 1.2 µM): -7.4%
max activity (at 19.5 µM): 16.1%

Cc1ccc(CN2CC[C@H]3CO[C@@H](CNC(=O)C4CC4)[C@@H]3C2)cc1
max activity (at 19.5 µM unless noted): -26.4% [at 10 µM]

CC(C)CCCCC(=O)NC(CCN)C(=O)NC(C(=O)NC(CCN)C(=O)NC1CCNC(=O)C(C(C)O)NC(=O)C(CCN)NC(=O)C(CCN)NC(=O)[C@H](CC(C)C)NC(=O)[C@@H](CC(C)C)NC(=O)C(CCN)NC1=O)C(C)O (stereo partly drawn) ({Heptanoyl(6-Me)}-[ξDab][ξT][ξDab][ξDab][ξDab][dL]L[ξDab][ξDab][ξT]; lactam 4-C)
max activity (at 19.5 µM unless noted): -5.41% [at 2.6 µM]

O=C(C1CCCCC1)N1[C@@H](CO)[C@@H]2c3ccccc3N(S(=O)(=O)c3ccccc3)C[C@@H]21
max activity (at 19.5 µM unless noted): 7.57%

O=C(NC1CCCC1)N1[C@@H]2CNC[C@H]1C2c1ccc(-c2cccnc2)cc1 (stereo partly specified)
max activity (at 19.5 µM unless noted): -14.9% [at 10 µM]

CN(C)C(=O)c1cccc(-c2ccc3c(c2)[C@@H]2[C@@H](CCN2C(=O)Cc2ccccc2)[C@H](CO)N3)c1
max activity (at 19.5 µM unless noted): 13.7% [at 21 µM]

CN(C)C(=O)c1cccc(-c2ccc3c(c2)[C@H]2[C@H](CCN2C(=O)Cc2ccccc2)[C@@H](CO)N3)c1
max activity (at 19.5 µM unless noted): -6.17% [at 10 µM]

O=C(Cc1cccnc1)N1CC(=O)N2[C@@H](CO)[C@H](c3ccc(C#CC4CCCCC4)cc3)[C@@H]2C1
max activity (at 19.5 µM unless noted): -4.29% [at 10 µM]

CC(C)NC(=O)N1CC(=O)N2[C@H](C1)[C@@H](c1ccc(/C=C/c3ccccc3)cc1)[C@@H]2CO
max activity (at 19.5 µM unless noted): 11.9% [at 5 µM]

CN(C)C(=O)c1cc2c(nc1NCC1CC1)CCN(Cc1ccccn1)CC2
max activity (at 19.5 µM unless noted): -6.11% [at 10 µM]

CC(C)CN(C[C@@H](O)[C@H](Cc1ccccc1)NC(=O)O[C@H]1CO[C@H]2OCC[C@H]21)S(=O)(=O)c1ccc(N)cc1
max activity (at 19.5 µM unless noted): 6.05% [at 1.2 µM]

O=C(C1CC1)N1C[C@@H]2N[C@H](C1)C2c1ccc(/C=C/c2ccccc2)cc1 (stereo partly specified)
max activity (at 19.5 µM unless noted): 27.3%

COc1ccc(-c2ccc(C3[C@@H]4CN(C(=O)c5cnccn5)C[C@H]3N4)cc2)cc1 (stereo partly specified)
max activity (at 19.5 µM unless noted): 19.9%

COc1ccccc1-c1ccc(C2[C@@H]3CN(C(=O)c4ccncc4)C[C@H]2N3)cc1 (stereo partly specified)
max activity (at 19.5 µM unless noted): -11% [at 5 µM]

Cc1csc([C@H]2C[C@H]3CCN(C(=O)c4cnccn4)C[C@@H]3O2)n1
max activity (at 19.5 µM unless noted): -12.1%

CC(C)CNC(=O)c1cc(-c2ccn(CC3CC3)n2)n2ccccc12
max activity (at 19.5 µM unless noted): 21.6%

Cc1ccc(S(=O)(=O)N2CCC3(CC2)OC(C(=O)N(C)C)Cn2ccnc23)cc1 (stereo unspecified)
max activity (at 19.5 µM unless noted): -17%

CN(C)C(=O)CN1C[C@@H]2CCN(C(=O)Nc3ccccc3Cl)CC[C@H]2S1(=O)=O
max activity (at 19.5 µM unless noted): 7.52% [at 2.6 µM]

O=C(NC1CCCC1)N1CC[C@H]2CN(Cc3cccc(Cl)c3)S(=O)(=O)[C@@H]2CC1
max activity (at 19.5 µM unless noted): -17.4%

CC(C)n1c(C(=O)N2CCN(c3ccncc3)CC2)cc2c1c1ccccc1n2C
max activity (at 19.5 µM unless noted): 37.4%

COc1ccccc1C#Cc1ccc([C@@H]2[C@H](CO)N3CCCCN(C(=O)C4CCC4)C[C@@H]23)cc1
max activity (at 19.5 µM unless noted): 17.3%

CS(=O)(=O)N1CCO[C@@H]2CN(C(=O)Cc3ccccn3)CC[C@H]2C1
max activity (at 19.5 µM unless noted): -18.9% [at 1.2 µM]

Cn1c([N+](=O)[O-])cnc1COC(N)=O
max activity (at 19.5 µM unless noted): -13.4% [at 0.6 µM]

N#C[C@H]1N[C@@H](CO)[C@@H]1c1ccc(C#CC2CCCCC2)cc1
max activity (at 19.5 µM unless noted): 28% [at 21 µM]

C=CC[C@@H]1CC=C[C@@H](C)N1C(=O)CCn1c(C)cc(C)nc1=O
max activity (at 0.16 µM): 10.8%
max activity (at 10 µM): -10.5%

Oc1[nH]c2ccccc2c1N=Nc1nc(Nc2ccccc2)nc(N2CCOCC2)n1
max activity (at 19.5 µM unless noted): -17.4% [at 5 µM]

COc1cccc(-c2ccc3c(c2)[C@H]2[C@H](CCN2S(=O)(=O)c2ccccc2F)[C@H](CO)N3)c1
max activity (at 19.5 µM unless noted): 10%

O=C(c1cnccn1)N1CC(=O)N2[C@H](C1)[C@H](c1ccc(/C=C/c3ccccc3)cc1)[C@@H]2CO
max activity (at 19.5 µM unless noted): 11.5% [at 0.16 µM]

O=S1(=O)c2ccccc2OCC2(CCN(Cc3ccc(F)cc3)CC2)CN1CC1CC1
max activity (at 19.5 µM unless noted): 28.5%

COCC#Cc1ccc([C@H]2[C@H](CO)N3CCCCN(C(=O)NC4CCCC4)C[C@@H]23)cc1
max activity (at 19.5 µM unless noted): -13.1% [at 10 µM]

O=C(Nc1ccc2c(c1)OCO2)N1C[C@@H]2N[C@H](C1)C2c1ccc(C=Cc2ccccc2)cc1 (stereo partly specified)
max activity (at 19.5 µM unless noted): 38% [at 10 µM]

CC(C)c1cccc(NC(=O)C[C@H]2CC[C@H]3[C@@H](COc4ccc(NS(=O)(=O)c5ccccc5Cl)cc4C(=O)N3C)O2)c1
max activity (at 19.5 µM unless noted): -22.8% [at 10 µM]

COc1cccc(C(=O)Nc2ccc3c(c2)C(=O)N(C)[C@H]2CC[C@@H](CC(=O)N[C@@H](C)c4ccccc4)O[C@H]2CO3)c1
max activity (at 19.5 µM unless noted): 8.03% [at 0.3 µM]

CN1C(=O)c2cc(NC(=O)c3cccc(F)c3)ccc2OC[C@H]2O[C@@H](CC(=O)NCC3CCCCC3)CC[C@@H]21
max activity (at 19.5 µM unless noted): -18% [at 2.6 µM]

CN1C(=O)c2cc(NC(=O)c3cccc(F)c3)ccc2OC[C@@H]2O[C@@H](CC(=O)NCC3CCCCC3)CC[C@@H]21
max activity (at 19.5 µM unless noted): -20.9% [at 2.6 µM]

CN1C(=O)c2cc(NC(=O)c3cccc(F)c3)ccc2OC[C@@H]2O[C@H](CC(=O)NCC3CCCCC3)CC[C@@H]21
max activity (at 19.5 µM unless noted): -23.6% [at 10 µM]

CN1C(=O)c2cc(NC(=O)c3cccc(F)c3)ccc2OC[C@H]2O[C@@H](CC(=O)NCC3CCCCC3)CC[C@H]21
max activity (at 0.16 µM): 4.44%
max activity (at 5 µM): -19.3%
max activity (at 19.5 µM): -5.09%

Cc1ccccc1S(=O)(=O)N1CCCCN2[C@H](CO)[C@H](c3ccc(C#CCN(C)C)cc3)[C@@H]2C1
max activity (at 19.5 µM unless noted): -9.35% [at 10 µM]

Cc1ccccc1-c1ccc(C2[C@@H]3CN(C(=O)C4CCOCC4)C[C@H]2N3)cc1 (stereo partly specified)
max activity (at 0.6 µM): -10.3%
max activity (at 5 µM): -5.78%

C1=C(c2ccccc2)CC(c2ccccc2)=NN=C1c1ccccc1
max activity (at 19.5 µM unless noted): -9.17% [at 10 µM]

COc1cccc(S(=O)(=O)N2CCCCN3[C@H](CO)[C@@H](c4ccc(C#CCC(C)C)cc4)[C@@H]3C2)c1
max activity (at 19.5 µM unless noted): -24.9% [at 0.038 µM]

COc1cccc(S(=O)(=O)N2CCCCN3[C@H](CO)[C@H](c4ccc(C#CCC(C)C)cc4)[C@@H]3C2)c1
max activity (at 0.038 µM): -25.2%
max activity (at 19.5 µM): -36.4%

O=S(=O)(c1ccccc1)N1CCCCN2[C@H](C1)[C@@H](c1ccc(C#CC3CCCC3)cc1)[C@@H]2CO
max activity (at 19.5 µM unless noted): 22.5%

COc1cccc(S(=O)(=O)N2CCCCN3[C@@H](CO)[C@H](c4ccc(C#CCC(C)C)cc4)[C@@H]3C2)c1
max activity (at 19.5 µM unless noted): -27.2% [at 0.3 µM]

O=S(=O)(c1ccccc1)N1CCCCN2[C@@H](CO)[C@@H](c3ccc(C#CC4CCCC4)cc3)[C@@H]2C1
max activity (at 19.5 µM unless noted): 18.8% [at 10 µM]

COc1cccc(S(=O)(=O)N2CCCCN3[C@H](C2)[C@@H](c2ccc(C#CCC(C)C)cc2)[C@@H]3CO)c1
max activity (at 19.5 µM unless noted): -34.5% and -29.4%

O=S(=O)(c1ccccc1)N1CCCCN2[C@H](CO)[C@@H](c3ccc(C#CC4CCCC4)cc3)[C@@H]2C1
max activity (at 19.5 µM unless noted): 39.2%

CNCCCC12CCC(c3ccccc31)c1ccccc12
max activity (at 19.5 µM unless noted): 17.3%

CCC(=O)N1CC(=O)N2[C@H](C1)[C@H](c1ccc(C#CCC(C)C)cc1)[C@@H]2CO
max activity (at 19.5 µM unless noted): -9.55% [at 5 µM]

O=C(NC1CCCC1)N1CC(=O)N2[C@H](CO)[C@H](c3ccc(C4=CCCCC4)cc3)[C@@H]2C1
max activity (at 19.5 µM unless noted): 10.5% [at 0.6 µM]

CS(=O)(=O)N1CC(=O)N2[C@H](CO)[C@@H](c3ccc(C#CCC4CCCC4)cc3)[C@H]2C1
max activity (at 19.5 µM unless noted): 17.7% [at 21 µM]

COC(=O)C[C@H]1CC[C@@H]2[C@@H](COc3ccc(NC(=O)Nc4cccc(C#N)c4)cc3C(=O)N2C)O1
max activity (at 19.5 µM unless noted): 32.3% and 6.8%

CC=Cc1ccc2n(c1=O)C[C@H]1[C@H](CO)[C@@H](C(=O)Nc3ccc(-c4ccccc4)cc3)[C@@H]2N1C(=O)CC (mixture of isomers)
max activity (at 19.5 µM unless noted): -8.34%
